# PAFAH1B2 inh: inhibitors of human PAFAH1B2; P68402; recombinant PAFAH1B2, FP-rhodamine activity probe, fluorescence polarization; inhibition, % at 3.39 µM; hit rate 1.2% among 340,000; AID 492953;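 active = inhibition above the mean of all tested compounds plus 3 SD, cut at about 24% in these data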;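 also: 0% = enzyme with DMSO and 100% = wells lacking PAFAH1B2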
# PAFAH2 inh: inhibitors of human PAFAH2; hit rate 0.99% among 340,000; Q99487; AID 492956; inhibition, % at 3.39 µM; recombinant PAFAH2, FP-rhodamine activity probe, fluorescence polarization;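 active = inhibition above the mean over all tested compounds plus 3 SD, cut at about 30% in these data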;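 also: inhibitors block probe labeling of enzyme so polarization drops; 0% = enzyme with DMSO and 100% = wells lacking PAFAH2 protein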
# PP5 primary: PP5 (human) phosphatase inhibition | P53041 | purified PP5c, OMFP substrate fluorescence | inhibition, % at 6.7 µM | hit rate 0.18% among 320,000 | AID 1987;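 active = inhibition above the campaign's mean inhibition across all tested compounds plus 3 SD, cut at about 9.5% in these data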;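 also: 0% = DMSO only and 100% = 100 µM cantharidin control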
# pPAFAH FP inh: pPAFAH (human) enzyme inhibition; hit rate 1.5% among 330,000; inhibition, % at 3.39 µM; recombinant pPAFAH, FP-rhodamine probe fluorescence polarization; AID 463082;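 active = inhibition above the mean inhibition across the screen plus 3 SD, cut at about 25% in these data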;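 also: inhibitors block binding of the rhodamine activity-based probe so polarization drops; 0% = enzyme with DMSO and 100% = wells lacking pPAFAH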
# Target sequence (Q13093 whole entry, looked up): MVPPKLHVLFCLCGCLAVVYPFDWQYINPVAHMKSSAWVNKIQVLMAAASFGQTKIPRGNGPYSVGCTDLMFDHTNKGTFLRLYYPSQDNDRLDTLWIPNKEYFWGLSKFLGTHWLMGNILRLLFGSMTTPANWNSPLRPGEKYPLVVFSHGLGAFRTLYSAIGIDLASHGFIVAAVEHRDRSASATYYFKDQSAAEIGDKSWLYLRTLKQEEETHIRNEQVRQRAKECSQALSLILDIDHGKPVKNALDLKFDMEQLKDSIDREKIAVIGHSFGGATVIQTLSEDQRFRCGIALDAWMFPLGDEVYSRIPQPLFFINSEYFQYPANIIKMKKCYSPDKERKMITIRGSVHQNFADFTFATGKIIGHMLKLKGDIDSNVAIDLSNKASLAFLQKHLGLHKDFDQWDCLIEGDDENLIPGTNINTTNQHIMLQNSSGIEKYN
# PP1 counter: PP1-alpha (human) inhibition in PP5 counter-screen; purified PP1alpha, OMFP fluorescence; AID 2235; inhibition, % at 6.7 µM; hit rate 0.9% among 320,000;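 active = inhibition above the mean inhibition of all tested compounds plus 3 SD, computed separately for each screening campaign, cut at about 15% in these data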
# PAFAH1B3 inh: blocks human PAF acetylhydrolase 1B catalytic subunit 3; AID 492972; inhibition, % at 3.39 µM; hit rate 0.28% among 340,000; Q15102; recombinant PAFAH1B3, FP-rhodamine probe, fluorescence polarization;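 active = inhibition above the screen-wide average of all tested compounds plus 3 SD, cut at about 25% in these data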;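 also: 0% = enzyme with DMSO only and 100% = wells lacking PAFAH1B3 protein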
# Target sequence (Q15102 whole entry, looked up): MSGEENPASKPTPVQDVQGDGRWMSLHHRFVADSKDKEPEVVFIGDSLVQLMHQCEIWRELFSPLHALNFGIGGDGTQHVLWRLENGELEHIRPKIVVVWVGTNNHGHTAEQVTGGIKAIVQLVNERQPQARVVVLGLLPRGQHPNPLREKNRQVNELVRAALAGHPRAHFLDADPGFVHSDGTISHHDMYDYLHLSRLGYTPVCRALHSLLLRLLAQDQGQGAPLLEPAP
# * hit, by the source's call; nt = no result shown. In the library only some 3.4% were active in any assay of this set; here they are far more common.
SMILES,PAFAH1B2 inh,PAFAH2 inh,PP5 primary,pPAFAH FP inh,PP1 counter,PAFAH1B3 inh
COc1ccccc1CCNC(=O)c1ccc(NC(=O)CC2SC(N3CCCCC3)=NC2=O)cc1 (configuration not stated),0.3,2.2,-2.8,-0.2,-2.3,4.0
CCN(C(=O)COC(=O)CCOc1ccc(C(C)(C)C)cc1)c1c(N)n(Cc2ccccc2)c(=O)[nH]c1=O,-6.2,6.7,nt,nt,nt,2.0
COC(=O)[C@]1(Cc2ccccc2)N[C@H](CN(C)C(=O)c2ccc(F)cc2)[C@@H]2C(=O)N(C)C(=O)[C@@H]21,-1.9,4.1,nt,-2.6,nt,10.4
O=C1NC(=Nc2ccccc2)/C(=C/c2ccco2)S1,-1.9,1.3,5.1,33.7*,1.1,7.4
Cc1ccc(NS(=O)(=O)c2ccc(C(=O)NCc3ccncc3)cc2)cc1,6.9,3.6,4.2,26.4*,-3.3,2.1
CCOc1ccc(NS(=O)(=O)c2ccc(-c3coc(C)n3)cc2)cc1,3.2,2.7,1.0,29.5*,-0.9,10.4
Cc1c(CC(=O)O)c(=O)oc2c(C)c3occ(-c4ccc(Br)cc4)c3cc12,28.9*,11.9,-0.7,11.8,-0.4,0.5
C=CCNC(=O)c1onc(CSc2ccc(Cl)cc2)c1C(=O)NCC=C,24.9*,-8.1,0.6,0.1,1.1,-4.7
O=C(Nc1c(F)cccc1F)C1CCN(C(=O)c2cccs2)CC1,1.0,14.7,1.9,-0.9,5.6,5.7
CCc1cccc(NC(=O)c2cccc3c2C(=O)N(C2CCCCC2)C3)c1,-2.3,-2.7,0.5,0.5,-0.5,2.4
Cc1nc2ccc(S(=O)(=O)NCC(=O)NCCc3ccc(Cl)cc3)cc2s1,24.5*,9.8,0.0,6.3,-2.1,5.4
COC(=O)c1sc(S(=O)(=O)Nc2c(C)nn(C)c2C)c(C(=O)OC)c1C,4.5,0.6,nt,nt,nt,1.9
CCCCOc1cccc(C2C(C(=O)c3ccc(C)o3)=C(O)C(=O)N2c2nnc(C)s2)c1 (configuration not stated),-7.9,3.5,nt,nt,nt,-1.7
Cc1cc(C)c2oc(C(=O)Nc3ccc(S(=O)(=O)Nc4nccs4)cc3)cc(=O)c2c1,5.4,1.1,3.6,12.1,7.2,2.4
CS(=O)(=O)c1ccccc1C(=O)Nc1cc(Cl)ccc1-n1cncn1,-3.1,5.7,0.1,-1.8,-4.1,1.2
Cc1ccccc1Nc1c(-c2cccnc2)nc2ccccn12,4.3,-3.7,1.4,-0.7,-8.5,5.7
COC(=O)CCC(=O)OC1(C)C(=O)C=C2C=C(C3CC3)N(Cc3ccco3)C=C2C1=O (configuration not stated),4.5,-3.0,4.2,7.4,-2.6,0.6
COc1ccc(NC(=S)N2CCC(c3nc4ccc(Cl)cc4[nH]3)CC2)c(OC)c1,-3.2,-5.7,3.7,31.1*,-1.8,6.8
O=C1Nc2ccccc2SC(c2ccccc2)C1O (configuration not stated),5.7,12.2,3.1,34.2*,3.7,0.7
NC(=O)CC(NC(=O)Cc1ccc(Br)cc1)c1ccc(NCCc2ccc(Cl)cc2)c([N+](=O)[O-])c1 (configuration not stated),20.9,-4.0,nt,nt,nt,-7.9
Cc1cn(CC(=O)NCC2CCCO2)c(=O)[nH]c1=O (configuration not stated),1.1,-4.9,nt,nt,nt,1.4
C[C@H](CO)N1C[C@H](C)[C@@H](CN(C)C(=O)Nc2ccc3c(c2)OCO3)Oc2c(NC(=O)Nc3ccc(C(F)(F)F)cc3)cccc2C1=O,27.7*,-8.7,nt,0.3,nt,2.6
CC(=O)c1ccsc1-c1c(C)cc2oc(=O)cc(-c3ccccc3)c2c1C,4.4,-0.2,nt,14.5,nt,5.6
Brc1cccc(C=Nc2cccc3ncccc23)c1,4.5,-7.8,-1.4,2.7,-0.6,-5.6
CCS(=O)(=O)c1ccc(O)c(NC(=O)/C=C/c2ccc(Cl)cc2)c1,-4.1,65.6*,0.8,28.1*,-4.2,3.7
SMILES,PAFAH1B2 inh,PAFAH2 inh,PP5 primary,pPAFAH FP inh,PP1 counter,PAFAH1B3 inh
O=C(Cc1ccc(Br)cc1)Nc1ncc([N+](=O)[O-])s1,35.1*,11.3,1.2,15.2,4.8,12.2
Oc1ccccc1CNc1cccc2cccnc12,1.1,1.6,2.5,33.5*,-3.1,14.0
O=C(C1CCC(=O)N(C2CC2)C1)N1CCN(c2cccc(Cl)c2)CC1 (configuration not stated),8.1,8.3,nt,nt,nt,6.4
CC1CCc2cc(F)ccc2N1S(=O)(=O)c1ccc(Cl)nc1 (configuration not stated),29.0*,-4.4,3.7,-3.7,-1.6,6.5
O=C(CCc1nnc(COc2ccccc2)o1)NC1(c2ccccc2)CC1,3.0,-3.0,-0.8,-0.3,-1.3,6.6
COc1ccc(NS(=O)(=O)c2cccc(C(=O)N3CCCCCC3)c2)cc1,8.0,-1.1,-1.4,31.1*,-4.7,9.1
Cc1ccn2c(=O)nc(SCC(=O)c3ccc(Cl)cc3)nc2c1,6.0,6.1,-0.6,24.9*,-4.1,3.5
N#CC1=C(N)Oc2cc(N)ccc2C1c1ccc(F)cc1F (configuration not stated),5.0,2.1,0.2,26.8*,1.9,2.5
Cc1cc(C)cc(NC(=O)CSc2nnc(CNC(=O)c3ccco3)n2C)c1,4.0,-3.6,-1.4,3.4,-4.7,7.2
COC/C=C/C1=CC2=CC(=O)C(C)(OC(=O)c3cnc4ccccc4n3)C(=O)C2=CO1 (configuration not stated),nt,nt,-2.5,54.8*,-3.2,nt
COC(=O)c1ccc(CC(=O)c2ccc(O)cc2O)o1,-2.0,-0.7,-0.3,7.2,-0.3,10.2
Cc1ccc(CCNC(=O)C2CC(c3cccc(F)c3)=NO2)cc1 (configuration not stated),27.7*,3.1,2.7,-0.9,1.7,7.0
Cc1ccc(-c2nc(Nc3cccc(O)c3)c3ccccc3n2)cc1,-3.4,-8.7,6.5,-2.0,3.1,9.8
Cc1ccc(OCCC(=O)OCC(=O)NC2CCCC2)cc1,-0.3,-4.5,0.5,20.1,-7.7,0.7
C=CCNC(=O)c1onc(CSc2ccc(F)c(F)c2)c1C(=O)O,9.9,19.7,1.4,5.2,0.2,5.7
Cc1[nH]c2ccccc2c1/C=N/NC(=O)c1cc(-c2cccs2)[nH]n1,10.8,14.2,6.1,26.8*,1.6,22.0
CCOc1ncccc1C(=O)OCC(=O)c1ccc(F)cc1,7.2,20.3,1.1,11.2,-3.5,-0.9
COc1ccccc1C(NC(C)=O)c1cc(Cl)c2cccnc2c1O (configuration not stated),0.5,6.5,-0.9,9.6,-1.9,7.8
Cc1cc(Br)cc(C=Nc2ccc(N3CCOCC3)cc2)c1O,-2.0,0.5,1.1,3.8,-4.5,-0.5
O=S(=O)(Cc1ccccc1)N1CCn2c(nc3ccccc32)C1,2.3,5.7,-2.0,1.1,-1.8,6.8
O=C(NNS(=O)(=O)c1ccc(Cl)cc1)c1cc(-c2ccccc2)nc2ccccc12,59.8*,-0.2,1.3,9.4,-0.6,1.4
COc1ccc(-c2nc3ccc(C)cn3c2NCc2ccccc2)cc1SC1CCCCC1,-0.1,17.4,3.5,9.8,17.4*,1.9

# High-throughput results (PubChem)
